# a7 integrin act: activates integrin-mediated alleviation for muscular dystrophy. alpha7betagal myoblasts, beta-gal FDG fluorescence, 48 h. Potency, µM (highest dose often 38.3 µM), for the others: at the top dose activation, hits mostly activators. hit rate 0.064% among 350,000. AID 624291;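 further: potency means the concentration at half of the fitted maximal effect; 100% = response of the positive control SU9516; nearly all actives have a fitted effect of over 60% in size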
#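 alpha7betagal+/- myoblasts (passage 13, 250/well) treated 48 h at 37C with compounds at 1:260 dilution of DMSO stock. Lysed, then beta-galactosidase activity read as FDG fluorescence (ex 480/em 540) after 30 min, with pre-read for autofluorescence.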
# LDHA inh: LDHA (human) enzyme inhibition; P00338; purified LDHA, NADH/diaphorase-resazurin fluorescence; active compounds read low; activity change, % (values are at about 110 or 230 µM); hit rate 0.15% among 480,000; AID 1347041; in the data active means activity change below about -30%; inconclusive means mostly about -25% to -30%;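 further: plate controls were DMSO wells for no effect and wells without enzyme for full effect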
#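 Human LDH5 (2 nM) was incubated with 0.06 mM NADH and 0.2 mM pyruvate for 5 min at room temperature in Tris pH 7.4. Remaining NADH was coupled through diaphorase/resazurin, and resorufin fluorescence was read at 0 and 20 min.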
# GALK inh: galactokinase (human) inhibition; P51570; Purified GALK, Kinase-Glo residual ATP luminescence; Potency, µM (top dose mostly 57.5 µM), for inactives: at the top dose activity change, negative = inhibition, usual class: inhibitors; hit rate 0.007% among 270,000; further: potency means the concentration at half of the fitted maximal effect
#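 5 nM enzyme, 35 uM ATP, 100 uM galactose, 20 mM HEPES pH8.0, 5 mM MgCl2; 1 h RT; residual ATP by Kinase-Glo Plus luminescence, qHTS format.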
# rTrxR1 inhibitor: inhibitors of rat thioredoxin reductase 1 | O89049 | recombinant rTrxR1, NADPH fluorescence consumption, selenite substrate | Potency, µM (titrated, usually from 114 µM), without a hit: at the highest dose activity change, negative = inhibition, usual class: inhibitors | hit rate 1% among 390,000 | AID 588453; further: potency means the concentration at half of the fitted maximal effect; nearly all actives have a fitted effect of over 65% in size
# Target sequence (O89049 whole entry, looked up): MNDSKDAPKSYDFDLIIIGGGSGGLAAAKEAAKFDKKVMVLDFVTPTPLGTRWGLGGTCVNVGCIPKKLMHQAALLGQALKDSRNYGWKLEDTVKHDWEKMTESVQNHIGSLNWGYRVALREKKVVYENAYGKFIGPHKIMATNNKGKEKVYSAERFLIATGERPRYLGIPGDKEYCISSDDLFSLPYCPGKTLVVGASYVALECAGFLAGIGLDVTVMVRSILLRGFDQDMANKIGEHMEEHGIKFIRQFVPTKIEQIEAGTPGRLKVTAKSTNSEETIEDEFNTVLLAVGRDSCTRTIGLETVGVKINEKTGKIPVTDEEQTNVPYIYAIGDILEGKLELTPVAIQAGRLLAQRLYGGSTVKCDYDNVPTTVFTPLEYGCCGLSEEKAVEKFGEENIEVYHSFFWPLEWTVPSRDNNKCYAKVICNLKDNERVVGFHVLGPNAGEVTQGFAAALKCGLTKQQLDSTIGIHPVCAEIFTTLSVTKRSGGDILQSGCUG
#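 Rat TrxR1 (90 nM in the dispensed reagent) was pre-reduced with 400 uM NADPH for 5 min at room temperature, then incubated with compound for 15 min. After 400 uM selenite was added, NADPH fluorescence (Ex 340/Em 450 nm) was followed for 8 min.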
# TrxR1 substrate: substrates of rat thioredoxin reductase 1; Potency, µM (highest dose often 114 µM), for inactives: at the top dose activity change, negative = substrate turnover; O89049; purified TrxR1 substrate turnover, NADPH consumption readout; hit rate 0.01% among 390,000; further: potency means the concentration at half of the fitted maximal effect; nearly all actives have a fitted effect of over 50% in size
#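 Rat TrxR1, dispensed at 90 nM, was prereduced with 400 uM NADPH (final) for 5 min at ~22 deg C, then incubated with compound 15 min before 400 uM selenite. A first-read NADPH fluorescence drop versus no-compound background flagged substrates.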
# PI4K2A block: inhibitors of human PI4K2A. purified PI4K2A, ADP-Glo luminescence, 1 h; active compounds read low. activity change, negative = inhibition, % at 76.9 µM. hit rate 0.13% among 420,000. AID 1346378; in the data active means activity change below about -50%; inconclusive means mostly about -30% to -49%;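 further: -100% = wells without enzyme as full effect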
#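 Compounds are screened against recombinant PI4K2A using PI as substrate and ATP, the latter dispensed at 300 microM. Reactions run one hour at ambient temperature before ADP-Glo detection; full inhibition defined by wells lacking enzyme.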
# * = called active by the depositor; ? = inconclusive; / = no result shown; ! = repeats disagree; [ ] = remark or other dose. Rows were chosen to be rich in hits. Some 1.1% of all compounds tested hit in one or more screens of this group. Unless noted, the call rests on the fitted dose curve; in most records, active means well fitted curve in the direction sought with a large enough effect; inconclusive means small, poorly fitted or top-dose-only effect, or another doubt; inactive means no such curve, though single readings can be large; an effect the other way counts as inactive or inconclusive. Unless noted, on the % scale 0 is the no-effect control and ±100 the full control effect.
SMILES,a7 integrin act,LDHA inh,GALK inh,rTrxR1 inhibitor,TrxR1 substrate,PI4K2A block
COc1cc(C(=O)Nc2ccc3oc(-c4ccccc4C)nc3c2)cc(OC)c1OC,/,1,/,/,/,/
N#CC(C#N)=Cc1ccc(OCC(=O)N2CCOCC2)cc1,-9%,-9,4%,16µM*,-5%,-1
COc1ccc(C(=O)C[n+]2cc(Br)cc3ccccc32)cc1,/,1,/,-8%,-11%,/
COCCCNC(=O)Cc1c(C)c2c(OC)cc(C)cc2oc1=O,/,10,/,/,/,/
CCOC(=O)c1c(N)sc(N)c1C(=O)OCC,0%,26,/,-11%,-3%,0
O=C(O)c1ccc2nc(-c3ccco3)c(-c3ccco3)nc2c1,-12%,21,2%,2.2µM*,15%,-14
COc1ccc(Br)cc1CNc1ccc(O)cc1,-70%,22,0%,?,-7%,-50*
O=C(Nc1cc(C(=O)Nc2ccc(S(=O)(=O)O)cc2S(=O)(=O)O)cc(C(=O)Nc2ccc(S(=O)(=O)O)cc2S(=O)(=O)O)c1)Nc1cc(C(=O)Nc2ccc(S(=O)(=O)O)cc2S(=O)(=O)O)cc(C(=O)Nc2ccc(S(=O)(=O)O)cc2S(=O)(=O)O)c1,/,-38*,/,-8%,-4%,/
Cc1ccc2nc(-c3ccccc3)cn2c1,-7%,1,20%,-9%,54%,-70*
COc1ccccc1CN1CC(C(=O)N(C)Cc2ccc(C)o2)CCC1=O (stereo unspecified),-8%,1,-5%,35µM*,7%,-3
CC(NC(=O)/C=C/c1ccco1)c1nc2ccccc2n1Cc1c(Cl)cccc1Cl (stereo unspecified),-9%,-1,1%,?,8%[57.1 µM],-7
COc1ccc(S(=O)(=O)N(NC2=NS(=O)(=O)c3ccccc32)C(=O)C(C)C)cc1,2.5µM*,0,-2%,-6%,-5%,-4
CC(C)c1nnc(NC(=O)c2nc(S(=O)(=O)Cc3ccccc3)ncc2Cl)s1,0%,3,-3%,50µM*,-2%,-22
CN(CC(=O)NC1CCCC1)Cc1cccc(C#N)c1,/,8,/,/,/,/
CCc1cccc(CC)c1NC(=O)COC(=O)c1cc(=O)c2ccccc2o1,/,0,/,/,/,/
COc1cc(NC(=O)CCc2c(C)c3ccc(C)cc3oc2=O)cc(OC)c1,/,4,/,/,/,/
CCOC(=O)Cc1csc(NC(=O)c2ccoc2C)n1,16%,2,7%,3%,10%,-50*
C=C1C(=O)C=C2CN(C(=O)c3ccccc3)[C@@](Cc3ccc(F)cc3)(C(=O)OC)[C@@H]12,-45%,-10,/,8.9µM*,-4%,-11
O=[N+]([O-])c1cc(Cl)cc(/C=N\Nc2ccccn2)c1O,-8%,-2,2%,16%[57.1 µM],-12%,-2
COc1ccc(C(C)=O)cc1COC(=O)Cc1cc(OC)c(OC)c(OC)c1,?,-2,1%,40µM*,4%,3
CCOc1ccc(-c2c(C(=O)N/N=C(\C)c3ccncc3)nnn2-c2nonc2N)cc1,0%,-7,7%,-24%,13%,-5
O=C(CCNc1cc(Cl)cc(Cl)c1)c1ccco1,-22%,2,2%,8.9µM*,2%,3
COc1cc(CN2CCN(C(=O)c3cccc4ccccc34)CC2)cc(OC)c1O,-11%,6,-3%,50µM*,-1%,0
CCC(=O)Oc1ccc(-c2cnc3ccccc3n2)cc1,33%,-3,2%,1%,4%,-65*
O=C(NCc1nc2ccccc2[nH]1)c1ccc2n[nH]nc2c1,/,0,/,/,/,/
SMILES,a7 integrin act,LDHA inh,GALK inh,rTrxR1 inhibitor,TrxR1 substrate,PI4K2A block
COc1ccccc1NC(=O)c1nc(S(=O)(=O)Cc2ccccc2)ncc1Cl,-73%,-6,-2%,3.5µM*,0%,4
CCc1ccc(-c2nc(CS(=O)CC(=O)NC3CC3)c(C)o2)cc1 (stereo unspecified),8%,-1,5%,16µM*,-5%,1
Cc1nc([N+](=O)[O-])c(C(=O)OCc2ccccc2Br)n1C,17%,-9,-2%,6%[57.1 µM],-4%,0
CC(C)NC(=O)/C(=C/c1ccc(-c2cccc(C(F)(F)F)c2)o1)NC(=O)c1ccccc1,/,-3,/,/,/,/
CC(NC(=O)NOCc1ccccc1)c1ccccn1 (stereo unspecified),/,1,/,/,/,/
O=C(CSc1ccc(-c2ccco2)nn1)c1ccc(F)cc1,21%,6,1%,8.9µM*,-4%,-21
COc1ccccc1N(O)C1CC(=O)N(c2ccc(Br)cc2)C1=O (stereo unspecified),-1%,56,-1%,45µM*,-9%,-2
CC(C)CCn1c(=O)c2ccccc2n2c(CCl)nnc12,-60%,-3,8%,22µM*,13%[57.1 µM],4
CCC(=O)Oc1oc(-c2ccccc2)nc1C=Nc1ccc(C)cc1,-10%,-4,-6%,7%[11.4 µM],5%[11.4 µM],5
COc1ccc2nc(/N=C/c3c(C)[nH]n(-c4ccc(C)cc4C)c3=O)sc2c1,-5%,-8,2%,1%,-8%,1
Cc1cc2cc(NC(=O)c3cccc(C)c3C)ccc2[nH]1,/,-1,/,/,/,/
Cc1ccc(NC(=O)CSc2n[nH]c(=O)c3cc(-c4ccco4)nn23)cc1C,/,-2,/,/,/,/
COc1ccc(C(=O)Nc2nnc(C(C)C)s2)cc1OC,/,-2,/,79µM*,4%,5
Cc1cccc(NC2=C(NCCO)C(=O)c3ccccc3C2=O)c1,-7%,29,6%,37%[57.1 µM],6%,?
O=C1/C(=C/c2cccc(F)c2)CSc2c(F)cccc21,/,0,/,/,/,/
COC(=O)c1ccc(C(=O)N2CCCC(CNC(=O)c3ccc(F)cc3)C2)cc1 (stereo unspecified),15%,-4,-3%,22%[57.1 µM],5%[57.1 µM],3
CCOC(=O)C1=C(C)c2ccccc2OC1(CC)C(=O)OCC (stereo unspecified),-3%,8,/,-5%,-3%,-1
O=C1C(=Cc2ccc(F)cc2)CCc2ccccc21,/,3,/,/,/,-73*
Cc1cccc(C(=O)OCC(=O)NCc2cccs2)c1,21%,-7,11%,5%[57.1 µM],0%[57.1 µM],3
COc1ccc(S(=O)(=O)Nc2cc(Sc3ncn[nH]3)c(O)c3ccccc23)cc1,/,22,-1%,?,50µM*,/
CCN(CC)C(=O)Oc1ccc2c(c1)O/C(=C\c1ccco1)C2=O,5%,4,/,?,4%,-2
CCOc1ccc(C(C)=O)cc1N1C(=O)C2C3C=CC(O3)C2C1=O (stereo unspecified),-65%,-14,-3%,3.2µM*,7%,2
CCCCS/C(=C(/C#N)C(N)=O)c1cc2c([nH]1)CCCC2,-63%,-4,0%,45µM*,-13%,7
